MITF TRPM1 HTS: activators of MITF-driven TRPM1 promoter reporter, primary screen, cell-based, SK-MEL-5, luciferase, single point; SK-MEL-5 TRPM1-promoter luciferase, 24 h; % of positive control, neutral wells = 0; activation, % at 12.5 µM; 300,000 compounds, 0.75% hits;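 active = mean activation of at least 80% with every replicate also reaching 80%; inconclusive = mean reaches 80% but some replicate falls short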
HIV Env fusion: inhibitors of HIV-1 Env-driven cell-cell fusion, primary screen, HeLa-JRFL effector, CEM21 target cells, luciferase | 360,000 compounds, 1.1% hits | inhibition, % at 12.3 µM;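 active = mean replicate inhibition score of at least 50 and every replicate individually at or above 50; inconclusive = only one of the two criteria met; inactive = mean below 50 and not all replicates reaching 50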
Wnt bcat act: Wnt/beta-catenin pathway activators, primary screen, cell-based, plate reader, single point. Wnt/beta-catenin reporter cell assay, activator. activation, % at 9.35 µM. 300,000 compounds, 1.2% hits. AID 743398, 2014; in the data active = activation above about 30%, passing the limit was not always enough; inconclusive = no clear call, values can overlap the other calls
miR-122 sensor: miR-122 Renilla sensor signal increase in Huh7, primary screen, miR-122 inhibitor project, cell-based, single point, plate reader; 340,000 compounds, 0.3% hits; Huh7 miR-122 Renilla luciferase sensor, 48 h; neutral wells = 0, positive control = 100; activation (reporter increase), % at 12.5 µM;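 active = mean replicate activation score at least 90 and every replicate individually at or above 90; inconclusive = only one of the two criteria met; inactive = neither criterion met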;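 note: higher luciferase means less miR-122 activity so hits act as miR-122 inhibitors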
esBAF inh: Bmi1 luciferase reporter increase in mESCs, primary screen, esBAF inhibitor project, mouse ES cells, Bmi1 luciferase knock-in, single point | 24 h; 100% = twice the neutral-well signal | reporter increase, % at 12.5 µM | 350,000 compounds, 2% hits | AID 602393, 2012; in the data active = activation above about 40%; inconclusive = no clear call, values can overlap the other calls;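 note: a rise in the Bmi1 reporter signal indicates esBAF inhibition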
A number is an active result; [ ] = remark or other dose. Shown are actives, neighbours in structure and some others; about 3.4% of the full set was active somewhere.

Cc1noc(C)c1S(=O)(=O)Nc1cccc2c1O[C@H](CN(C)S(=O)(=O)c1ccccc1)[C@H](C)CN([C@@H](C)CO)C2=O was read as HIV Env fusion inactive, miR-122 sensor inactive and esBAF inh inactive.
For CS(=O)(=O)N1CCc2cc(C(=O)Nc3ccc(Cl)cc3)ccc21 the results were HIV Env fusion inactive, Wnt bcat act inactive, miR-122 sensor inactive and esBAF inh 63.
Screening CC(C)COC(=O)c1ccc(NC(=O)C2C3CCC(C3)C2C(=O)O)cc1 (stereo unspecified) returned MITF TRPM1 HTS inactive, Wnt bcat act inactive, miR-122 sensor inactive and esBAF inh 58.
`CCC(=O)N(C1=C(NC(C)C)C(=O)c2ccccc2C1=O)C(C)C` gave MITF TRPM1 HTS inactive, HIV Env fusion inactive, Wnt bcat act inactive, miR-122 sensor inactive and esBAF inh inactive.
C[C@H](CO)N1C[C@H](C)[C@H](CN(C)CC2CCCCC2)Oc2ccc(NS(C)(=O)=O)cc2C1=O was read as HIV Env fusion inactive, miR-122 sensor inactive and esBAF inh inactive.
`Cc1noc(C)c1NC(=O)NCC[C@@H]1CC[C@@H](NC(=O)c2ccccc2)[C@H](CO)O1` gave HIV Env fusion inactive and esBAF inh inactive.
Screening C/C(=N\NC(=O)c1ccc2c(c1)OCO2)c1ccc2c(c1)OCO2 returned MITF TRPM1 HTS inactive, HIV Env fusion inactive, Wnt bcat act inactive, miR-122 sensor inactive and esBAF inh 52.
CN(C[C@H](Cc1ccccc1)N(C[C@H](Cc1ccccc1)N(CC1(c2ccccc2)CC1)N=O)N=O)N=O was read as MITF TRPM1 HTS inactive, HIV Env fusion 98.4, Wnt bcat act inactive, miR-122 sensor inactive and esBAF inh inactive.
`O=C1c2ccccc2NC(c2ccc(-c3cccc(F)c3)o2)N1O` (stereo unspecified) gave MITF TRPM1 HTS inconclusive, HIV Env fusion inactive, Wnt bcat act 46, miR-122 sensor inactive and esBAF inh 84.
Screening CC(=O)c1cccc(OCC(=O)Nc2ccccc2N2CCOCC2)c1 returned MITF TRPM1 HTS inactive, Wnt bcat act inactive, miR-122 sensor 93 and esBAF inh inactive.
`CC1CCCCN1C(=O)COC(=O)c1ccc(N2CCCC2=O)cc1` (stereo unspecified) gave MITF TRPM1 HTS inactive, Wnt bcat act inactive, miR-122 sensor inactive and esBAF inh inactive.
Screening CCOC(=O)c1ccc(NC(=O)C2C3CCCCC32)cc1 (stereo unspecified) returned MITF TRPM1 HTS 82, HIV Env fusion inactive, Wnt bcat act inactive, miR-122 sensor inactive and esBAF inh inconclusive.
`COc1ccc(C2C(C(N)=O)=C(C)Nc3nc(-c4cccc(Cl)c4)nn32)cc1OC` (stereo unspecified) gave HIV Env fusion 57.9, miR-122 sensor inactive and esBAF inh inactive.
For Cc1occc1-c1nnc(SCC(=O)Nc2nc(C(C)(C)C)cs2)o1 the results were MITF TRPM1 HTS inactive, Wnt bcat act inactive, miR-122 sensor inactive and esBAF inh inactive.
Screening O=c1[nH]c(-c2cccnc2)nc2ccccc12 returned MITF TRPM1 HTS inactive, HIV Env fusion inactive, Wnt bcat act inactive, miR-122 sensor inactive and esBAF inh inactive.
Screening O=C(O)c1ccc(NC2=C/C(=N/S(=O)(=O)c3ccccc3)c3ccccc3C2=O)cc1 returned MITF TRPM1 HTS inactive, HIV Env fusion inconclusive, Wnt bcat act inactive and miR-122 sensor inactive.
For C[C@@H]1CN([C@@H](C)CO)S(=O)(=O)c2ccc(C3=CCCC3)cc2O[C@H]1CN(C)C(=O)CN(C)C the results were HIV Env fusion inactive, miR-122 sensor inactive and esBAF inh inactive.
`C(=C\c1nccc2c1[nH]c1ccccc12)/c1ccccc1` gave MITF TRPM1 HTS inactive, HIV Env fusion inactive, Wnt bcat act inactive and esBAF inh inactive.
For Clc1cccc(-c2cc3nc4c(c(NCc5ccco5)n3n2)CCCC4)c1 the results were MITF TRPM1 HTS inactive, miR-122 sensor inactive and esBAF inh 44.2.
C[C@@H]1CN([C@@H](C)CO)C(=O)c2cc(NC(=O)C3CCCCC3)ccc2O[C@@H]1CN(C)S(C)(=O)=O was read as HIV Env fusion inactive, miR-122 sensor inactive and esBAF inh inactive.
`CO[C@@H]1CN(C)C(=O)c2cc(NC(C)=O)ccc2OC[C@H](C)N(Cc2nccs2)C[C@@H]1C` gave HIV Env fusion inactive, miR-122 sensor inactive and esBAF inh inactive.
Screening Cc1c(C(=O)Nc2ccccn2)oc2ccccc12 returned MITF TRPM1 HTS inactive, Wnt bcat act inconclusive, miR-122 sensor 95 and esBAF inh inactive.
For Cn1c(-c2ccccc2)c(/C=N/NC(=O)c2ccc(O)cc2)c2ccccc21 the results were MITF TRPM1 HTS inactive, HIV Env fusion inactive, Wnt bcat act inactive, miR-122 sensor inactive and esBAF inh 63.
Screening C[C@@H]1CN([C@H](C)CO)C(=O)c2cc(NS(=O)(=O)c3ccc(Cl)cc3)ccc2O[C@@H](C)CCCCO[C@H]1CN(C)Cc1ccc2c(c1)OCO2 returned HIV Env fusion inactive, miR-122 sensor inactive and esBAF inh inactive.
Cc1ccc(NC(=O)OCCN2CCN(S(=O)(=O)c3ccc(C)cc3)CCC2=O)cc1 was read as MITF TRPM1 HTS inactive, HIV Env fusion inactive, Wnt bcat act inactive, miR-122 sensor inactive and esBAF inh inactive.
Oc1ccc(-c2n[nH]c(C(F)(F)F)c2-c2ccccc2)c(O)c1 was read as MITF TRPM1 HTS inactive, HIV Env fusion inactive, Wnt bcat act inactive and miR-122 sensor inactive.
`O=C(COc1ccc(F)cc1Cl)NC1CCCCCC1` gave MITF TRPM1 HTS inconclusive, HIV Env fusion inactive, Wnt bcat act 40, miR-122 sensor inactive and esBAF inh inconclusive.
`CCOc1cc(S(=O)(=O)N(Cc2ccccc2)Cc2ccccc2)c(OCC)cc1-n1cnnn1` gave MITF TRPM1 HTS inactive, HIV Env fusion 63, miR-122 sensor inactive and esBAF inh inactive.
O=C(NN=C1CCCCCC1)c1ccc2c(c1)OCO2 was read as MITF TRPM1 HTS inactive, HIV Env fusion inactive, Wnt bcat act inactive, miR-122 sensor inactive and esBAF inh 54.
C[C@H]1CN([C@@H](C)CO)C(=O)Cc2cc(NC(=O)Nc3ccccc3)ccc2O[C@H]1CN(C)S(=O)(=O)c1cccs1 was read as HIV Env fusion 70[16.7 µM], miR-122 sensor inactive and esBAF inh inactive.
Screening O=Nc1c(O)c2ccccc2c2ccccc12 returned MITF TRPM1 HTS inactive, HIV Env fusion 81, Wnt bcat act inactive, miR-122 sensor inactive and esBAF inh inactive.
O=S(=O)(Nc1ccc2cn[nH]c2c1)c1ccc(Cl)cc1 was read as MITF TRPM1 HTS inactive, miR-122 sensor inactive and esBAF inh inactive.
CCCN(C)C[C@H]1Oc2cc(C#CC(C)(C)O)ccc2S(=O)(=O)N([C@H](C)CO)C[C@H]1C was read as HIV Env fusion inactive, miR-122 sensor inactive and esBAF inh inactive.
For COC(=O)C(Cc1ccc(OC(=O)c2ccc(C(F)(F)F)cc2)cc1)N1Cc2ccccc2C1=O (stereo unspecified) the results were Wnt bcat act inactive, miR-122 sensor inactive and esBAF inh 46.
For COC(=O)c1cc(/C=C/c2ccccc2)on1 the results were miR-122 sensor inactive and esBAF inh inactive.
`O=C(N/N=C/c1cc([N+](=O)[O-])ccc1O)C1CC1` gave MITF TRPM1 HTS inactive, HIV Env fusion inactive, Wnt bcat act inactive, miR-122 sensor inactive and esBAF inh inactive.
`O=C(C[C@@H]1CC[C@H]2[C@@H](COC[C@H](O)CN2C(=O)c2ccncc2)O1)NCc1cccc(F)c1` gave HIV Env fusion inactive, miR-122 sensor inactive and esBAF inh inactive.

High-throughput results from PubChem BioAssay.
